Reference: ChEMBL document CHEMBL3988442, “University of Dundee, Small-Polar-MMV Screening Library” (2021)
About 13,000 (27%) of roughly 48,000 compounds showed an effect of 50% or more. The list shows a part of the results.

What follows are compounds tested on Wolbachia pipientis (assay: Anti-Wolbachia Cell-Based Screen). Conditions: 5 µM.
Format: functional
Set-up: scale not given: in the data most compounds retested in dose-response had high values
For CCCOCC(=O)NS(=O)(=O)c1ccc2c(c1)OCCCO2, the “Percent Effect” value was -2.018%. CN1CC2(CCN(C(=O)c3[nH]cnc3-c3ccccc3)C2)OC1=O (configuration not stated) was tested, and the “Percent Effect” value was -16.32%. For Cc1nc(SCC(=O)Nc2ccc(C(N)=O)cc2)c(C#N)c(C)c1C, the “Percent Effect” value was 108.9%. For NS(=O)(=O)CCNC(=O)C1(c2ccc(Br)cc2)CC1, the “Percent Effect” value was -1.628%. For COc1ccccc1CNC(=O)N1CCCC(c2nncn2C)C1 (configuration not stated), the “Percent Effect” value was -1.227%. Cc1nnc(NCc2cccc(OCc3ccccn3)c2)c(C#N)c1C was tested, and the “Percent Effect” value was 115.9%. Cl.NC(=O)c1ccc(CNC2CC2)cc1 was tested, and the “Percent Effect” value was 11.53%. In the case of Cc1ccc(NC(=O)N2CCC3(CCC(C(=O)N(C)C)O3)CC2)cc1 (configuration not stated), the “Percent Effect” value is reported as 103.6%. CC(C(=O)N1CCc2ccccc2C1)n1cc(Br)cn1 (configuration not stated) was tested, and the “Percent Effect” value was 4.145%. CC(C)OCCC(=O)Nc1ncn(CC(=O)N2CCCCCC2)n1 was tested, and the “Percent Effect” value was -17.71%. In the case of Cn1cc(CN2C[C@@H]3CN(Cc4ccoc4)CCO[C@@H]3C2)cn1.O=C(O)C(F)(F)F.O=C(O)C(F)(F)F, the “Percent Effect” value is reported as 1.152%. With CC(C)CN1C[C@H]2CCN(C(=O)C3CCCO3)CC[C@H]2S1(=O)=O (some centres not stated) the “Percent Effect” value was -18.66%. For COC[C@@]12CCO[C@@H]1CCN(C(=O)C1CC(F)(F)C1)C2, the “Percent Effect” value was -30.77%. With Cc1nc(CCCNC(=O)c2cc(F)ccc2O)n[nH]1 the “Percent Effect” value was 85.21%. For CCN1CCN(C(=O)C(C)N2CCc3cncnc3C2)CC1 (configuration not stated), the “Percent Effect” value was 4.565%. In the case of COc1cc(C)ccc1OCCN1CC[C@@]2(O)CCNC[C@H]2C1, the “Percent Effect” value is reported as 28.12%. Cn1c(=O)c2cc(C(=O)NCCOc3ccccc3)ccc2n(C)c1=O was tested, and the “Percent Effect” value was 103.9%. In the case of Cc1c(F)cc(C(=O)O)cc1S(=O)(=O)Nc1ccc(F)c(C#N)c1, the “Percent Effect” value is reported as 122.4%. CCC(CNC(=O)c1ccccc1Br)N1CCc2ccccc2C1 (configuration not stated) was tested, and the “Percent Effect” value was -9.585%. For CCc1nnc(NC(=O)N(CCOC)Cc2ccc(C)o2)s1, the “Percent Effect” value was -17.47%. With CC(NC(=O)NCC1(c2ccc(F)cc2)CCC1)c1nncn1C (configuration not stated) the “Percent Effect” value was -3.695%. With NCc1cn(-c2ccccc2C(=O)NCc2ccccc2)cn1 the “Percent Effect” value was 2.452%. CCN(CC)CCSc1nnc(N2CCN(c3ccccc3)CC2)s1 was tested, and the “Percent Effect” value was -12.7%. With Cc1ccc(C(NC(=O)[C@H]2CC[C@@H](O)CC2)c2cccnc2)cc1C (some centres not stated) the “Percent Effect” value was -7.536%. In the case of O=C(Cc1ccccn1)NCC1OCCc2cn(CC3CC3)nc21.O=C(O)C(F)(F)F (configuration not stated), the “Percent Effect” value is reported as -22.67%. For CN1CCn2c(-c3ccccc3)cnc2C12CCN(CC1CC1)CC2.O=C(O)C(F)(F)F.O=C(O)C(F)(F)F.O=C(O)C(F)(F)F, the “Percent Effect” value was -7.532%. CC(C)(C)C(=O)N1C[C@@H](F)[C@@H](OCc2nc3ccccc3o2)C1 was tested, and the “Percent Effect” value was -2.26%. With COC(=O)c1ccc(CN(C(C)C)C(C)C)o1.Cl the “Percent Effect” value was -10.72%. COCCn1ccc2ccc(C(=O)N3CCN(C(C)=O)CC3)cc21 was tested, and the “Percent Effect” value was 108.9%. In the case of O=C(NCCN1CCOCC1)c1ccc(-c2ccc(F)cc2)nc1O, the “Percent Effect” value is reported as -1.382%. For Cc1cc(F)ccc1CN1CCCC(O)(CN2CCCC2)C1 (configuration not stated), the “Percent Effect” value was 20.34%. In the case of CC(=O)N1CCCN(c2nccc(-c3cn(C)nc3C)n2)CC1, the “Percent Effect” value is reported as -3.527%. For O=C(NC1COC2(CCN(Cc3cccs3)CC2)C1)c1ccccn1.O=C(O)C(F)(F)F (configuration not stated), the “Percent Effect” value was -12.32%. For CC(C)c1ccccc1NC(=O)N1C[C@@H]2CC[C@H](C1)N(C)C2=O, the “Percent Effect” value was -22.21%. For CC(NC(=O)Cn1cc(C(N)=O)c(-c2ccccc2)n1)C1CC1 (configuration not stated), the “Percent Effect” value was 6.248%. In the case of CN(C)c1ccc(CNC2=NCCCN2)cc1.I, the “Percent Effect” value is reported as 13.13%. O=C(O)C(F)(F)F.O=C(O)C(F)(F)F.O=C(O)C(F)(F)F.c1ccc(CN2CCc3ncnc(N4CCCC4)c3CC2)nc1 was tested, and the “Percent Effect” value was 8.605%. In the case of Cc1cnc(-c2nc(O)c3c(n2)CN(C(=O)CC2CCCC2)CC3)cn1, the “Percent Effect” value is reported as 148.5%. In the case of COCC(C)NC(=O)CCCn1cnc2ccccc2c1=O (configuration not stated), the “Percent Effect” value is reported as 133.1%. O=C(CSC(F)(F)F)N1CCC2(CCCN(C3CCOCC3)C2=O)C1 (configuration not stated) was tested, and the “Percent Effect” value was 96.55%. In the case of COc1ccc(C(C)N2CCC(C(=O)NC3CC3)CC2)cc1Cl (configuration not stated), the “Percent Effect” value is reported as 5.354%. C1CC(CN2CCO[C@H]3[C@H](OCC4CC4)CC[C@@H]32)CCO1.O=C(O)C(F)(F)F was tested, and the “Percent Effect” value was -2.542%. Cc1noc(CN2CCC(c3ccnn3CCO)CC2)n1 was tested, and the “Percent Effect” value was -5.622%. For O=C(c1cc2c([nH]c1=O)CCC2)N1CCCC1c1ccc(F)cc1 (configuration not stated), the “Percent Effect” value was 20.74%. For O=C(NCCN1C(=O)CCC1=O)c1nc2ccccc2c(=O)[nH]1, the “Percent Effect” value was 1.599%. With CC(C)N1CCC2(CC1)CC(CC(N)=O)c1ccc(F)cc12.O=C(O)C(F)(F)F (configuration not stated) the “Percent Effect” value was 14.5%. Clc1cncc(NCc2cccc(OCCN3CCOCC3)c2)n1 was tested, and the “Percent Effect” value was 2.735%. For CC(=O)N1CCC(c2cccc(NC3CCOCC3)n2)CC1, the “Percent Effect” value was 84.73%. With CC(C)c1noc(CNc2cccc(-c3nnnn3C)c2)n1 the “Percent Effect” value was -7.266%. For Cc1nnc(CN(C)S(=O)(=O)c2ccc(Br)cc2Cl)n1C, the “Percent Effect” value was 5.813%. With Cc1ccc(C(=O)N(C)Cc2nccn2CC(F)(F)F)cn1 the “Percent Effect” value was 108.9%. For Cc1ccc(C(=O)NS(=O)(=O)Cc2ccon2)c(C)c1, the “Percent Effect” value was -32.05%.
